Assay results taken from PubChem BioAssay (NCI).
Compounds without any hit were thinned out: in the full panel of roughly 83,000, 20% have a hit.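 Negative percent growth values reflect cell death: -40 means 40% of the cells present at the start died, and -100 means all died.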 Unmarked numbers belong to inactive results. Activity calls are given as the source filed them. The calls were made as follows: active = growth percent below 10; inactive = the rest.

How the values were obtained:
Experiment in all cases: NCI-60 one-dose screen, 48 h (100 = growth as untreated, 0 = no growth, -100 = all killed)
Details in all cases: 10 µM
[1] = system: DU-145 prostate
[2] = system: K-562 leukemia
[3] = system: MALME-3M melanoma
[4] = system: MDA-MB-231 breast
[5] = system: RXF 393 renal
[6] = system: SF-268 CNS
[7] = system: SF-295 CNS
[8] = system: SF-539 CNS
[9] = system: UACC-257 melanoma
[10] = system: M14 melanoma
[11] = system: HCT-15 colon
[12] = system: HT29 colon
[13] = system: SNB-75 CNS
[14] = system: U251 CNS
[15] = system: PC-3 prostate
[16] = system: SK-MEL-5 melanoma
[17] = system: UACC-62 melanoma
[18] = system: LOX IMVI melanoma
[19] = system: SK-MEL-28 melanoma
[20] = system: SNB-19 CNS

Question: How did the growth [1] turn out when `COc1cc2cc(Oc3ccc(NC(=O)Nc4ccc(Cl)c(Cl)c4)cc3)c(C)nc2cc1OC` was run?
Answer: Its growth is 24.8%.

Question: And the growth [2]?
Answer: The growth was 12.7%.

Question: And the growth [3]?
Answer: The growth was 14.9%.

Question: And the growth [4]?
Answer: The growth was 47.8%.

Question: What about the growth [5] of the same compound?
Answer: Its growth is 22.3%.

Question: What about the growth [6] of the same compound?
Answer: Its growth is 43.7%.

Question: And the growth [7]?
Answer: Its growth is 0.689% (active).

Question: And the growth [8]?
Answer: Its growth is 38.5%.

Question: What about the growth [9] of the same compound?
Answer: Its growth is 1.38% (active).

Question: And the growth [10]?
Answer: The growth was 25.8%.

Question: What about the growth [11] of the same compound?
Answer: The growth was 18.9%.

Question: What about the growth [12] of the same compound?
Answer: The growth was 10.9%.

Question: What about the growth [13] of the same compound?
Answer: Its growth is 22.4%.

Question: What about the growth [14] of the same compound?
Answer: Its growth is -32.3% (active).

Question: What about the growth [15] of the same compound?
Answer: Its growth is 4.12% (active).

Question: What about the growth [16] of the same compound?
Answer: Its growth is -35% (active).

Question: What about the growth [17] of the same compound?
Answer: The growth was 20.4%.

Question: And the growth [18]?
Answer: The growth was 23.1%.

Question: What about the growth [19] of the same compound?
Answer: Its growth is 44.6%.

Question: Which growth [1] does the source give for `O=C(CSc1nnc(-c2ccc(Cl)cc2)o1)Nc1ccc(C(=O)/C=C/c2ccc(Cl)cc2)cc1` here?
Answer: The growth was 103%.

Question: And the growth [2]?
Answer: The growth was 93.4%.

Question: What about the growth [3] of the same compound?
Answer: Its growth is 114%.

Question: And the growth [4]?
Answer: The growth was 104%.

Question: What about the growth [5] of the same compound?
Answer: Its growth is 99.1%.

Question: What about the growth [6] of the same compound?
Answer: The growth was 99.7%.

Question: What about the growth [7] of the same compound?
Answer: The growth was 101%.

Question: What about the growth [8] of the same compound?
Answer: Its growth is 117%.

Question: What about the growth [9] of the same compound?
Answer: The growth was 98.7%.

Question: What about the growth [10] of the same compound?
Answer: The growth was 104%.

Question: And the growth [11]?
Answer: Its growth is 107%.

Question: And the growth [13]?
Answer: The growth was 98.1%.

Question: And the growth [20]?
Answer: Its growth is 94.6%.

Question: And the growth [14]?
Answer: Its growth is 104%.

Question: What about the growth [15] of the same compound?
Answer: Its growth is 92.8%.

Question: What about the growth [16] of the same compound?
Answer: Its growth is 94.1%.

Question: What about the growth [17] of the same compound?
Answer: The growth was 87.6%.

Question: And the growth [18]?
Answer: The growth was 98%.

Question: What about the growth [19] of the same compound?
Answer: The growth was 110%.

Question: What does the source list for `CCN(CC)CCNc1ccc(C)c2sc3cc(Cl)ccc3c(=O)c12`?
Answer: growth [1]: 43.5%; growth [2]: -51% (active); growth [3]: -26.4% (active); growth [4]: -15.9% (active); growth [5]: 12.9%; growth [6]: 47%; growth [7]: 70%; growth [8]: 66.3%; growth [9]: -28.2% (active); growth [10]: -64.9% (active); growth [11]: 26.6%; growth [12]: -25% (active); growth [13]: 59.8%; growth [14]: 16.5%; growth [15]: 34.9%; growth [16]: 14.1%; growth [17]: -67% (active); growth [18]: -84.5% (active); growth [19]: -59.3% (active)

Question: Which results are given for `CC(CN(C)C)Oc1ccc(OC(C)CN(C)C)c2c1C(=O)c1ccccc1C2=O` (stereo not given)?
Answer: growth [1]: 46.1%; growth [2]: 24.5%; growth [3]: 67.6%; growth [4]: 40.9%; growth [5]: 59.2%; growth [6]: 47.8%; growth [7]: 48.2%; growth [8]: 51%; growth [9]: 72.8%; growth [10]: 56.6%; growth [11]: 88.2%; growth [12]: 20.8%; growth [13]: 54.9%; growth [14]: 30.1%; growth [15]: 38.3%; growth [16]: 69.1%; growth [17]: 68%; growth [18]: 27.4%; growth [19]: 96%

Question: For `O=[N+]([O-])c1cc(Cl)cc(Cl)c1O`, which growth [1] is on record?
Answer: The growth was 105%.

Question: And the growth [2]?
Answer: Its growth is 109%.

Question: What about the growth [3] of the same compound?
Answer: Its growth is 97.1%.

Question: And the growth [4]?
Answer: Its growth is 110%.

Question: And the growth [5]?
Answer: Its growth is 104%.

Question: And the growth [6]?
Answer: The growth was 100%.

Question: And the growth [7]?
Answer: The growth was 97.3%.

Question: What about the growth [8] of the same compound?
Answer: Its growth is 89.7%.

Question: What about the growth [9] of the same compound?
Answer: The growth was 104%.

Question: And the growth [10]?
Answer: Its growth is 96.9%.

Question: What about the growth [11] of the same compound?
Answer: The growth was 101%.

Question: And the growth [13]?
Answer: Its growth is 90.8%.

Question: What about the growth [20] of the same compound?
Answer: Its growth is 103%.

Question: And the growth [14]?
Answer: The growth was 104%.

Question: What about the growth [15] of the same compound?
Answer: Its growth is 103%.

Question: What about the growth [16] of the same compound?
Answer: The growth was 101%.

Question: What about the growth [17] of the same compound?
Answer: The growth was 103%.

Question: And the growth [18]?
Answer: The growth was 92.6%.

Question: And the growth [19]?
Answer: The growth was 102%.

Question: What does the source list for `Cc1ccc(N=Nc2ccccc2)cc1`?
Answer: growth [1]: 111%; growth [2]: 112%; growth [3]: 98.4%; growth [4]: 109%; growth [5]: 106%; growth [6]: 99.8%; growth [7]: 90.3%; growth [8]: 100%; growth [9]: 88%; growth [10]: 90.9%; growth [11]: 99.5%; growth [12]: 92.3%; growth [13]: 105%; growth [20]: 102%; growth [15]: 78.1%; growth [16]: 102%; growth [18]: 103%; growth [19]: 102%

Question: What does the source list for `CC(C)(O)CCl`?
Answer: growth [1]: 109%; growth [2]: 106%; growth [3]: 116%; growth [4]: 99.8%; growth [5]: 117%; growth [6]: 111%; growth [7]: 97.9%; growth [8]: 99.8%; growth [9]: 91.9%; growth [10]: 108%; growth [11]: 102%; growth [13]: 110%; growth [20]: 102%; growth [14]: 103%; growth [15]: 102%; growth [16]: 104%; growth [17]: 102%; growth [18]: 104%

Question: For `O=[N+]([O-])c1cccc(/C=N/NC(=S)NC23CC4CC(CC(C4)C2)C3)c1`, which growth [1] is on record?
Answer: The growth was 83.9%.

Question: And the growth [2]?
Answer: Its growth is 89.2%.

Question: What about the growth [3] of the same compound?
Answer: The growth was 60.1%.

Question: And the growth [4]?
Answer: Its growth is 70.2%.

Question: And the growth [5]?
Answer: The growth was 75.9%.

Question: And the growth [6]?
Answer: Its growth is 77.8%.

Question: What about the growth [7] of the same compound?
Answer: Its growth is 73.3%.

Question: What about the growth [8] of the same compound?
Answer: The growth was 92.3%.

Question: And the growth [9]?
Answer: Its growth is 76.4%.

Question: What about the growth [10] of the same compound?
Answer: Its growth is 89%.

Question: And the growth [11]?
Answer: The growth was 96%.

Question: And the growth [12]?
Answer: The growth was 88.7%.

Question: And the growth [13]?
Answer: Its growth is 17.9%.

Question: What about the growth [14] of the same compound?
Answer: Its growth is 68.1%.

Question: What about the growth [15] of the same compound?
Answer: Its growth is 75.9%.

Question: What about the growth [16] of the same compound?
Answer: Its growth is 85.7%.

Question: And the growth [17]?
Answer: The growth was 84.3%.

Question: What about the growth [18] of the same compound?
Answer: Its growth is 76.4%.

Question: And the growth [19]?
Answer: Its growth is 85.4%.
